SUMO Mot1 rescue = inhibitors of SUMOylation pathway: yeast Mot1-301 growth rescue. S. cerevisiae Mot1-301 growth rescue, ATP luminescence, 38.5C; percent above DMSO median, 100 means doubled. 320,000 compounds, 1% hits. AID 2716. growth rescue, % at 18.8 µM;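 active = every valid replicate shows activation above 250% relative to neutral control wells; inactive = the rest, any valid replicate at or below 250%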;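 note: OY570 slx delta 5 strain wells were the positive control but not used for scaling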
PfHsp90 yeast 2 = reduces growth (ATP signal) of yeast expressing P. falciparum Hsp90; inhibition, % at 9.4 µM; 310,000 compounds, 0.32% hits; S. cerevisiae expressing PfHsp90, BacTiter-Glo ATP, 48 h; yeast lacking PDR1 and PDR3 efflux regulators;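 active = every replicate shows inhibition above about 80%, whatever the replicate mean, limit read from the data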;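 note: 0% = DMSO neutral controls and 100% = 20 µM radicicol positive controls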
TIM10 inh = inhibits growth of TIM10 yeast strain; inhibition, % at 10 µM; AID 463195; 330,000 compounds, 1.4% hits; S. cerevisiae TIM10 strain growth, BacTiter-Glo luminescence, 24 h;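 active = inhibition of 40% or more at the single tested concentration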;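 note: wild-type TIM10 isogenic control strain grown at permissive 25 °C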
tim10-1 inh = growth inhibitors of tim10-1 mutant yeast; inhibition, % at 20 µM; 330,000 compounds, 2.2% hits; S. cerevisiae tim10-1 ts strain growth, BacTiter-Glo, 24 h;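 active = inhibition of at least 40%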;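 note: mutant grown at 25 °C; 0% = DMSO wells with yeast and 100% = wells holding no yeast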
tim23-1 inh = growth inhibitors of tim23-1 mutant yeast; 330,000 compounds, 1.3% hits; S. cerevisiae tim23-1 growth, BacTiter-Glo luminescence, 24 h; inhibition, % at 20 µM;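 active = growth inhibition of the mutant yeast at or above 50%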;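 note: temperature-sensitive mutant grown at 25 °C; plate controls were DMSO-treated mutant yeast for no effect and medium wells lacking yeast for full effect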
tim23-1 conf = confirmation of tim23-1 mutant yeast growth inhibitors; shares compounds with tim23-1 inh; S. cerevisiae tim23-1 growth, BacTiter-Glo luminescence, 24 h; 4,400 compounds, 83% hits; inhibition, % at 20 µM; AID 463218;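 active = inhibition above about 39% in either of two replicate wells at 20 µM, limit read from the data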;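 note: temperature-sensitive tim23-1 mutant grown at 25 °C; 0% = DMSO wells with yeast and 100% = medium wells without yeast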
An asterisk follows results filed as active. Only some compounds are listed: those with a hit (about 4.4% of all), similar ones and a draw of the others.

Screening Nc1cc(S(=O)(=O)Nc2ccccc2Cl)ccc1N1CCCCC1 returned SUMO Mot1 rescue -8, PfHsp90 yeast 2 -50, TIM10 inh 31, tim10-1 inh 36, tim23-1 inh 58* and tim23-1 conf 62*.
O=C(COC(=O)Cc1cccs1)Nc1ccc(OC(F)(F)F)cc1 was read as SUMO Mot1 rescue 31, PfHsp90 yeast 2 0, TIM10 inh 6, tim10-1 inh -6 and tim23-1 inh 13.
`COc1ccc(N(C(=O)CNC(=O)c2cccs2)C(C(=O)NC2CCCC2)c2cccnc2)cc1` (stereo unspecified) gave SUMO Mot1 rescue 3, PfHsp90 yeast 2 -7, TIM10 inh 12, tim10-1 inh 7, tim23-1 inh 50* and tim23-1 conf 14.
For O=C(NC1=NCCS1)C12CC3CC(C1)CC(C(=O)NC1=NCCS1)(C3)C2 the results were SUMO Mot1 rescue -12, PfHsp90 yeast 2 18, TIM10 inh -5, tim10-1 inh -11 and tim23-1 inh 4.
Cc1cccc(NC(=O)C2CCCN(S(=O)(=O)c3ccc4[nH]c(=O)ccc4c3)C2)c1 (stereo unspecified) was read as SUMO Mot1 rescue -1, PfHsp90 yeast 2 4, TIM10 inh -6, tim10-1 inh -10 and tim23-1 inh -8.
For c1ccc(CN2CCN(C(c3ccccc3)c3ccccc3)CC2)cc1 the results were SUMO Mot1 rescue 3, PfHsp90 yeast 2 22, TIM10 inh 22, tim10-1 inh 33 and tim23-1 inh 9.
COCO/C=C(\NC(C)=O)c1ccccc1 was read as SUMO Mot1 rescue -11, PfHsp90 yeast 2 17, TIM10 inh -7, tim10-1 inh -4 and tim23-1 inh -9.
For Cc1ccc(C)c(NC(=O)c2cc([N+](=O)[O-])cc([N+](=O)[O-])c2)c1 the results were SUMO Mot1 rescue -10, PfHsp90 yeast 2 -7, TIM10 inh 18, tim10-1 inh 29, tim23-1 inh 55* and tim23-1 conf 51*.
`COc1ccc(O)c(C(=O)c2cnc3c(c2)c(C)nn3CCO)c1` gave SUMO Mot1 rescue -2, PfHsp90 yeast 2 -3, TIM10 inh 4, tim10-1 inh -8 and tim23-1 inh 6.
For Cc1cc(OCC(=O)c2ccc(C(F)(F)F)cc2)n2cnnc2n1 the results were SUMO Mot1 rescue -8, PfHsp90 yeast 2 1, TIM10 inh -3, tim10-1 inh -12, tim23-1 inh 96* and tim23-1 conf 0.
O=C(NCCN1C(=O)S/C(=C\c2ccccc2F)C1=O)C1=COCCO1 was read as SUMO Mot1 rescue 6, TIM10 inh 27, tim10-1 inh 38 and tim23-1 inh 46.
Screening Cc1cc(/C(N)=N/OC(=O)c2ccc(Cl)cc2)no1 returned SUMO Mot1 rescue 1, PfHsp90 yeast 2 2, TIM10 inh -8, tim10-1 inh -9 and tim23-1 inh 1.
Screening O=C(NCc1ccc2c(c1)OCO2)c1ccc(-c2ccc(Cl)cc2)o1 returned SUMO Mot1 rescue -16, PfHsp90 yeast 2 -61, TIM10 inh 33, tim10-1 inh 19, tim23-1 inh 55* and tim23-1 conf 54*.
Screening Cc1ccnc(Nc2nc(-c3ccc(Cl)cc3)cs2)c1 returned SUMO Mot1 rescue 3, PfHsp90 yeast 2 0, TIM10 inh 9, tim10-1 inh 17 and tim23-1 inh 28.
`Cc1cccc(NC(=O)COC(=O)CSc2ccccc2)c1C` gave SUMO Mot1 rescue 21, TIM10 inh 1, tim10-1 inh 24 and tim23-1 inh 11.
Cc1nc2ccc([N+](=O)[O-])cc2c(=O)n1Cc1ccc(F)cc1 was read as SUMO Mot1 rescue 8, PfHsp90 yeast 2 -30, TIM10 inh -6, tim10-1 inh -4 and tim23-1 inh -2.
For COc1ccccc1-c1sc2ccccc2c1-c1ccc(OCCN2CCCCC2)cc1 the results were PfHsp90 yeast 2 3, TIM10 inh -112, tim10-1 inh 13, tim23-1 inh 52* and tim23-1 conf 37.
Screening CCC(C)(C)c1ccc(OCCCC[n+]2cccc(C)c2C)c(C(C)(C)CC)c1 returned SUMO Mot1 rescue 173, PfHsp90 yeast 2 110*, TIM10 inh 34, tim10-1 inh -8, tim23-1 inh 59* and tim23-1 conf 36*.

Screening data as filed in PubChem BioAssay.
